Results reported in paper PMC7862700, “An all-to-all approach to the identification of sequence-specific readers for epigenetic DNA modifications on cytosine”.

Experiments:
Assay in all cases: DAPPL (digital affinity profiling via proximity ligation, sequencing); 10 mM Tris-HCl pH 7.5, 50 mM NaCl, 1 mM DTT, 4% glycerol, room temperature, 30 min; GST-TFs on glutathione beads, 16-mer random dsDNA library, 0.1% formaldehyde crosslink after washing; high values mean tight binding
FEV = target: T1, FEV (Homo sapiens, UniProt Q99581 1-238); conditions: protein: recombinant; tags: N-terminal GST; dsDNA, one strand shown
T1 sequence: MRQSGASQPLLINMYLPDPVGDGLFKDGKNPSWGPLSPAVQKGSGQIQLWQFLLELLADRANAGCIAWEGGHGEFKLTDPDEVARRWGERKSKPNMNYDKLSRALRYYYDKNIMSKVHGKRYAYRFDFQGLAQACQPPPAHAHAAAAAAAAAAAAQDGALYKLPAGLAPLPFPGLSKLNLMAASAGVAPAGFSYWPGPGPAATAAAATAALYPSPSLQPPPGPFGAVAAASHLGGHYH
Method in brief: (§1)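 After expression in yeast as GST fusions, human transcription factors were bound to glutathione beads, DNA-barcoded and mixed with a tag-only sample. The pools were incubated with 200 nmole of a 16-mer random double-stranded DNA library in Tris/NaCl/DTT/glycerol buffer (30 min, room temperature), washed and crosslinked with 0.1% formaldehyde. Proximity ligation with BsaI/T4 ligase ran for 1 h at 37 °C, before PCR amplification and sequencing on an Illumina NextSeq500. Binding signal is a hexamer's read frequency for a factor divided by its frequency for the tag-only sample.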

ETV5 = ETV5 (Homo sapiens, UniProt P41161 1-510); conditions: protein: recombinant; tags: N-terminal GST; dsDNA, one strand shown
Chain of ETV5 (P41161 whole entry): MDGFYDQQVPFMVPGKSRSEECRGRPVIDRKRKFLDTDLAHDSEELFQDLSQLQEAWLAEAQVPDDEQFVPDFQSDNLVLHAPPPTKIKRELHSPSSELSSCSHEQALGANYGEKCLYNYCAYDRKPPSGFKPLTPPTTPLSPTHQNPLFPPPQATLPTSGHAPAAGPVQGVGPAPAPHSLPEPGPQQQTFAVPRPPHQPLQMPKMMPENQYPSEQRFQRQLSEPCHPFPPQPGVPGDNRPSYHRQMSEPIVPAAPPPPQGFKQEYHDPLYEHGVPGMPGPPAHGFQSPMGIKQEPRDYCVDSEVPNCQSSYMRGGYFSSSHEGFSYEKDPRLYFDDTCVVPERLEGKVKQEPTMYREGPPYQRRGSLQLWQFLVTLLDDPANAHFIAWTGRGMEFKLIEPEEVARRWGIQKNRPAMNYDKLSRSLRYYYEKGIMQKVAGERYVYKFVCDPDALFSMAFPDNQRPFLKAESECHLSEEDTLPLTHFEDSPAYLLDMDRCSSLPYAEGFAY
Method in brief: as §1

HSF1 = HSF1 (Homo sapiens, UniProt Q00613 1-529); conditions: protein: recombinant; tags: N-terminal GST; chain copies: 3; dsDNA, one strand shown
Chain of HSF1 (Q00613 whole entry): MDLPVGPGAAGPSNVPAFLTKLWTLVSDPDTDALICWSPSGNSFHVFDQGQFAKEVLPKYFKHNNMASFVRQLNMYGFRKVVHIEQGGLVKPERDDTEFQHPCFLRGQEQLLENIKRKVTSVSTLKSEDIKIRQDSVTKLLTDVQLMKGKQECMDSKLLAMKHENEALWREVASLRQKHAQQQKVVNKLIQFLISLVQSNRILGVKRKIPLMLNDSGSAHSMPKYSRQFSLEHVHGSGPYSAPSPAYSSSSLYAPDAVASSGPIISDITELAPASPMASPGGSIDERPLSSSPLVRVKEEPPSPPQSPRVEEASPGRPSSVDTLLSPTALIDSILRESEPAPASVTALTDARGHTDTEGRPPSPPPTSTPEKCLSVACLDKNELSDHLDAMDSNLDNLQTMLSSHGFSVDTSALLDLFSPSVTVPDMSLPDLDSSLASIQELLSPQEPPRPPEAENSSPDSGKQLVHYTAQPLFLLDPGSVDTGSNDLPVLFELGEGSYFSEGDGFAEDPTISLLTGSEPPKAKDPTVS
Method in brief: as §1

SPIC = target: T2, SPIC (Homo sapiens, UniProt Q8N5J4 1-248); conditions: protein: recombinant; tags: N-terminal GST; dsDNA, one strand shown
T2 sequence: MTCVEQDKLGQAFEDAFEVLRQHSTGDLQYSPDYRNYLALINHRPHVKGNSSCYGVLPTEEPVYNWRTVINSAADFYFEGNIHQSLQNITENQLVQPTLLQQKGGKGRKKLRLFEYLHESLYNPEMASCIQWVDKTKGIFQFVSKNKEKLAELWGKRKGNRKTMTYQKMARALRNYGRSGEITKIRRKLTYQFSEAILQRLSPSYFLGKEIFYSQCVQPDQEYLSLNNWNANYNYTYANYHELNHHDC
Method in brief: as §1

ELF4 = ELF4 (Homo sapiens, UniProt Q99607 1-663); conditions: protein: recombinant; tags: N-terminal GST; dsDNA, one strand shown
Chain of ELF4 (Q99607 whole entry): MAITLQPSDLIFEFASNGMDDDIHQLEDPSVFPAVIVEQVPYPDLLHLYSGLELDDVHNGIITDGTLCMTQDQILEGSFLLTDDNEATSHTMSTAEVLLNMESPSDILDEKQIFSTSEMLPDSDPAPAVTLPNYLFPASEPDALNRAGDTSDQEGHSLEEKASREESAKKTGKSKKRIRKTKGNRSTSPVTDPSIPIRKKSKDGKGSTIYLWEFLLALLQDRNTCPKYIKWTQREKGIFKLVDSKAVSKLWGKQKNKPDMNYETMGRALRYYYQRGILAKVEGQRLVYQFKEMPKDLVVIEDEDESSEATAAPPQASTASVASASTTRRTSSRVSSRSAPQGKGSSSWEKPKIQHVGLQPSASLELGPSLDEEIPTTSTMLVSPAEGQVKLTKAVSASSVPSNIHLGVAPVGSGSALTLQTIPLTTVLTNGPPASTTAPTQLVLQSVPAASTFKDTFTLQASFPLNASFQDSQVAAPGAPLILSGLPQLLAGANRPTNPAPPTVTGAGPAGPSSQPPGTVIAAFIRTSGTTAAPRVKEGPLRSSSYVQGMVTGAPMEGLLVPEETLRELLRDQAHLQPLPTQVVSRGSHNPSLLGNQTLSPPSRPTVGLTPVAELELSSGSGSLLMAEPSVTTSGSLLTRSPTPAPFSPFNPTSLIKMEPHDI
Method in brief: as §1

ELK4 = target: T3, ELK4 (Homo sapiens, UniProt P28324-2 1-405); conditions: protein: recombinant; tags: N-terminal GST; dsDNA, one strand shown
T3 sequence: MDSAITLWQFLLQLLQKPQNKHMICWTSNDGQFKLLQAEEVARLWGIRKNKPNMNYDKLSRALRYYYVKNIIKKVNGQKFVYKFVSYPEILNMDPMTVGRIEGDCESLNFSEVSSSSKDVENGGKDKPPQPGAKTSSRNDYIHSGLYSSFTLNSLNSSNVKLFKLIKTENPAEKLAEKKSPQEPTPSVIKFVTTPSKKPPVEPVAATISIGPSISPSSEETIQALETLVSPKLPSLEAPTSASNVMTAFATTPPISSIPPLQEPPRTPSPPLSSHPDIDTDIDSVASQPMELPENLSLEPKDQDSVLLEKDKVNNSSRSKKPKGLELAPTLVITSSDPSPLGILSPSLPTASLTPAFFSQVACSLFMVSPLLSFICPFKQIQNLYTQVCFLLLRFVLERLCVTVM
Method in brief: as §1

ETV2 = target: T4, ETV2 (Homo sapiens, UniProt O00321 1-342); conditions: protein: recombinant; tags: N-terminal GST; dsDNA, one strand shown
T4 sequence: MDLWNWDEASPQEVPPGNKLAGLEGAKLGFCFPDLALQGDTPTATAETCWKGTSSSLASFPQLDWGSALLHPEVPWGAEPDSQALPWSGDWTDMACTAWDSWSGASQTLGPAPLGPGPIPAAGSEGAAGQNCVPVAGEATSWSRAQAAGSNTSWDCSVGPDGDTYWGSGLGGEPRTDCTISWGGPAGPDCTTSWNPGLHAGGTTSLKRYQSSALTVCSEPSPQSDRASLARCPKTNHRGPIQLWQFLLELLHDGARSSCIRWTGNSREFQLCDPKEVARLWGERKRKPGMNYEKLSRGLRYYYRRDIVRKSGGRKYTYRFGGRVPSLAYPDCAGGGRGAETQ
Method in brief: as §1

ELF3 = target: T5, ELF3 (Homo sapiens, UniProt P78545 1-371); conditions: protein: recombinant; tags: N-terminal GST; dsDNA, one strand shown
T5 sequence: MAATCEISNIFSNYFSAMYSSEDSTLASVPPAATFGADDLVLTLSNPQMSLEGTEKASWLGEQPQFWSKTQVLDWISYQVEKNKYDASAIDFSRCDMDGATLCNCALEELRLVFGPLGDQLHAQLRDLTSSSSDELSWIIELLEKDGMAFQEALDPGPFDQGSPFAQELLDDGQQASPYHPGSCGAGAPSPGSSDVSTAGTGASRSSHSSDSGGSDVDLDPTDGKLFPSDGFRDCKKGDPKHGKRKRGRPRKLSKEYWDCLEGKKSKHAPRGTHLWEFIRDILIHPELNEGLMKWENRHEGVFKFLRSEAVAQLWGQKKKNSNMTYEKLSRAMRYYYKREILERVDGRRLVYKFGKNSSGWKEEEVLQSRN
Method in brief: as §1

CRX = CRX (Homo sapiens, UniProt O43186 1-299); conditions: protein: recombinant; tags: N-terminal GST; dsDNA, one strand shown
Chain of CRX (O43186 whole entry): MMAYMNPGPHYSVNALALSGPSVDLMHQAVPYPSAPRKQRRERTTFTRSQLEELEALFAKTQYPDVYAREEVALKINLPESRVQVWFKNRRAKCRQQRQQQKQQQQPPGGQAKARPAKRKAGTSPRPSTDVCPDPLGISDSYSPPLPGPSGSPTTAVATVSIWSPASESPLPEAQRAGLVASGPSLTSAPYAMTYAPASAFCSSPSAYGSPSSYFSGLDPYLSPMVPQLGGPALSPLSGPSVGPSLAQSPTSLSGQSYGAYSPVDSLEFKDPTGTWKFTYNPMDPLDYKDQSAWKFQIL
Method in brief: as §1

ETV1 = ETV1 (Homo sapiens, UniProt P50549 1-477); conditions: protein: recombinant; tags: N-terminal GST; dsDNA, one strand shown
Chain of ETV1 (P50549 whole entry): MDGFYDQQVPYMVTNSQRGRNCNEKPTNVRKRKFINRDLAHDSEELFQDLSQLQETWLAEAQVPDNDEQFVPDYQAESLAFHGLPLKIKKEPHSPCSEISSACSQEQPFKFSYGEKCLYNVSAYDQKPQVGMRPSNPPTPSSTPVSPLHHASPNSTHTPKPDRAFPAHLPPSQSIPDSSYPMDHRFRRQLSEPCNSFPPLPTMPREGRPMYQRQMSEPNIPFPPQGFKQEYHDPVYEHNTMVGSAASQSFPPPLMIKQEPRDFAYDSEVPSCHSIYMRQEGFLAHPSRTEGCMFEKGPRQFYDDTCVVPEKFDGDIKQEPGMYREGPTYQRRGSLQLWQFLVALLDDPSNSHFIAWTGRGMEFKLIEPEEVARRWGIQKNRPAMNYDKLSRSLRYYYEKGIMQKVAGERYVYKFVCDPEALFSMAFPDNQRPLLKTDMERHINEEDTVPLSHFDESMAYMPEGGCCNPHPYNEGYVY
Method in brief: as §1

ERF = target: T6, ERF (Homo sapiens, UniProt P50548 1-548); conditions: protein: recombinant; tags: N-terminal GST; dsDNA, one strand shown
T6 sequence: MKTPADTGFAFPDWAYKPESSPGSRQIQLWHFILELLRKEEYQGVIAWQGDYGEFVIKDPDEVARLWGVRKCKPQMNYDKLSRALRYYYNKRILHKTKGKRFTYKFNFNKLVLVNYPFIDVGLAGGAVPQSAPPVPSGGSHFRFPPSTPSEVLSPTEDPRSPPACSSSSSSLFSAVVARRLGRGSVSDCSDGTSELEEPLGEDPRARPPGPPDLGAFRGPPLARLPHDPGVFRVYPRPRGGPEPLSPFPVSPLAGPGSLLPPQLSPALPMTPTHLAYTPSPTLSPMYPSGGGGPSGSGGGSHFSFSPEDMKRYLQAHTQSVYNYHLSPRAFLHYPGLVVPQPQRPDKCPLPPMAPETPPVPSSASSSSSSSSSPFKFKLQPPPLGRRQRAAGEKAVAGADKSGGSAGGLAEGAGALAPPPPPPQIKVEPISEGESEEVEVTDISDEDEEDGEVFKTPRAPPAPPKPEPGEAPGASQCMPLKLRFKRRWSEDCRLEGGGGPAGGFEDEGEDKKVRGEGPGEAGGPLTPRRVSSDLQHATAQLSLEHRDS
Method in brief: as §1

ETV3L = target: T7, ETV3L (Homo sapiens, UniProt Q6ZN32 1-361); conditions: protein: recombinant; tags: N-terminal GST; dsDNA, one strand shown
T7 sequence: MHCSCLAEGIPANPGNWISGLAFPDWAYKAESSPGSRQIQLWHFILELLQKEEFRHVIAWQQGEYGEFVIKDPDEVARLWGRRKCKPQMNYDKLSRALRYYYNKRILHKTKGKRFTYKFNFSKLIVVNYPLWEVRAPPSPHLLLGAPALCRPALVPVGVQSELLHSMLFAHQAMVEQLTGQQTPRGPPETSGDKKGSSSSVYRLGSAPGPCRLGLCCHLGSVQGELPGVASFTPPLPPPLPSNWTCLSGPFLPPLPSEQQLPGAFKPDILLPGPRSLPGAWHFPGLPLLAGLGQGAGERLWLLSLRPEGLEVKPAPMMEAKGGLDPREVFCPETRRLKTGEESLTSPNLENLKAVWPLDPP
Method in brief: as §1

ETS2 = target: T8, ETS2 (Homo sapiens, UniProt P15036 1-469); conditions: protein: recombinant; tags: N-terminal GST; dsDNA, one strand shown
T8 sequence: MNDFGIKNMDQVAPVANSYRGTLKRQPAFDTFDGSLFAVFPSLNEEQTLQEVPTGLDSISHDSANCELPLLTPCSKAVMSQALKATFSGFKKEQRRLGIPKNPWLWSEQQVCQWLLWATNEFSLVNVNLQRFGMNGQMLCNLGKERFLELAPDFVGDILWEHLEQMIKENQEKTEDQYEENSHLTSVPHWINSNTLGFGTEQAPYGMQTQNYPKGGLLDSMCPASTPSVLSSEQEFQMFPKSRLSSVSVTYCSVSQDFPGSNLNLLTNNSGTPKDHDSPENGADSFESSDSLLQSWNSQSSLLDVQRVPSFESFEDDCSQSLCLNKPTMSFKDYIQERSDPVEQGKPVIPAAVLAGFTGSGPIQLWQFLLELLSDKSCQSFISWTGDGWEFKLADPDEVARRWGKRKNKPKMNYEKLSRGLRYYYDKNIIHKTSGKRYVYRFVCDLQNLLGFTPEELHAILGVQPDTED
Method in brief: as §1

SPDEF = target: T9, SPDEF (Homo sapiens, UniProt O95238 1-335); conditions: protein: recombinant; tags: N-terminal GST; dsDNA, one strand shown
T9 sequence: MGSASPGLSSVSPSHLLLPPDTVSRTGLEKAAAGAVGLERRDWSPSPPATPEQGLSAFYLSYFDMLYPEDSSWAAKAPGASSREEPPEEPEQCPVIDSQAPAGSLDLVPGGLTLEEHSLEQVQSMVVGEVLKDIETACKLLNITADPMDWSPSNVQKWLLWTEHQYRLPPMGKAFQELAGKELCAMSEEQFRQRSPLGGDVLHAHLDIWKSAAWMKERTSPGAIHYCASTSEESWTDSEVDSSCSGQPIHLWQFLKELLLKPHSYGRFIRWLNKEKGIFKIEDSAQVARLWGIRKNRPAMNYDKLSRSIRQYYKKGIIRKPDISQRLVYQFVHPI
Method in brief: as §1

ETV7 = target: T10, ETV7 (Homo sapiens, UniProt Q9Y603 1-341); conditions: protein: recombinant; tags: N-terminal GST; dsDNA, one strand shown
T10 sequence: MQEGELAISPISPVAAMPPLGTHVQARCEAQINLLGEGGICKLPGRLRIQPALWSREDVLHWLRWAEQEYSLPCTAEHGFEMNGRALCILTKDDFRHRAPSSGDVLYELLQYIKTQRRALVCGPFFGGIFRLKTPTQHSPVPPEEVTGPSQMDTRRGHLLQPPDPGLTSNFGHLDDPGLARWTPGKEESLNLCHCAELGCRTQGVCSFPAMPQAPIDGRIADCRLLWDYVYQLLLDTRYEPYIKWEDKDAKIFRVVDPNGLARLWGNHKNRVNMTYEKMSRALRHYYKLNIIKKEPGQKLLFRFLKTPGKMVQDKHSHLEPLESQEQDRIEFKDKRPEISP
Method in brief: as §1

ELF5 = target: T11, ELF5 (Homo sapiens, UniProt Q9UKW6-2 1-255); conditions: protein: recombinant; tags: N-terminal GST; dsDNA, one strand shown
T11 sequence: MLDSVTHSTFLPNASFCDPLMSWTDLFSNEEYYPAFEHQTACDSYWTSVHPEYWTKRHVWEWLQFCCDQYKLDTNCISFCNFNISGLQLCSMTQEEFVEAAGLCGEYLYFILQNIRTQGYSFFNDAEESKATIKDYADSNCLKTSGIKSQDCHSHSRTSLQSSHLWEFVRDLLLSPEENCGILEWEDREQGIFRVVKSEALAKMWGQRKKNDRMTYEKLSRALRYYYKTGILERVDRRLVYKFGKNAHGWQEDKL
Method in brief: as §1

ETV3 = target: T12, ETV3 (Homo sapiens, UniProt P41162-2 1-143); conditions: protein: recombinant; tags: N-terminal GST; dsDNA, one strand shown
T12 sequence: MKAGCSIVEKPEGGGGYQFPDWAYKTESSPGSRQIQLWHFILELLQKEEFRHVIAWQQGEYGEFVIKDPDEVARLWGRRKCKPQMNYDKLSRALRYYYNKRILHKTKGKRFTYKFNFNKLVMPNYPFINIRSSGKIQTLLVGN
Method in brief: as §1

ETV6 = ETV6 (Homo sapiens, UniProt P41212 1-452); conditions: protein: recombinant; tags: N-terminal GST; dsDNA, one strand shown
Chain of ETV6 (P41212 whole entry): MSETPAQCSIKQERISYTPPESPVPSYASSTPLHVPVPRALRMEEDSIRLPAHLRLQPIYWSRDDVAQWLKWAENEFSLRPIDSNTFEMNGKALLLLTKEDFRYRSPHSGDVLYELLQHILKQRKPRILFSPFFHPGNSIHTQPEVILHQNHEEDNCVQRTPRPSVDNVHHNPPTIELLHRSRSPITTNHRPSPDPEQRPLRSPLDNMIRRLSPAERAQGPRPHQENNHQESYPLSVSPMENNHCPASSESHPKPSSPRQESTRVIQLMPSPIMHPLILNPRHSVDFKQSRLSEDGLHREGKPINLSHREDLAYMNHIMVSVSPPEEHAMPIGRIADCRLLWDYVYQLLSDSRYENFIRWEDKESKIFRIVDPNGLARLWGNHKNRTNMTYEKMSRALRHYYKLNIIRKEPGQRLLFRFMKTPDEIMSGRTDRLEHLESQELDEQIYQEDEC
Method in brief: as §1

TTCGTC
binding signal (FEV): 1.21 fold enrichment (6-mer frequency, TF over GST control) | binding signal (ETV5): 1.33 fold enrichment (6-mer frequency, TF over GST control) | binding signal (HSF1): 1.25 fold enrichment (6-mer frequency, TF over GST control) | binding signal (SPIC): 1.23 fold enrichment (6-mer frequency, TF over GST control) | binding signal (ELF4): 1.29 fold enrichment (6-mer frequency, TF over GST control) | binding signal (ELK4): 1.41 fold enrichment (6-mer frequency, TF over GST control) | binding signal (ETV2): 1.33 fold enrichment (6-mer frequency, TF over GST control) | binding signal (ELF3): 1.39 fold enrichment (6-mer frequency, TF over GST control) | binding signal (CRX): 1.09 fold enrichment (6-mer frequency, TF over GST control) | binding signal (ETV1): 1.26 fold enrichment (6-mer frequency, TF over GST control) | binding signal (ERF): 1.36 fold enrichment (6-mer frequency, TF over GST control) | binding signal (ETV3L): 1.23 fold enrichment (6-mer frequency, TF over GST control) | binding signal (ETS2): 1.31 fold enrichment (6-mer frequency, TF over GST control) | binding signal (SPDEF): 1.29 fold enrichment (6-mer frequency, TF over GST control) | binding signal (ETV7): 1.22 fold enrichment (6-mer frequency, TF over GST control) | binding signal (ELF5): 1.18 fold enrichment (6-mer frequency, TF over GST control) | binding signal (ETV3): 1.31 fold enrichment (6-mer frequency, TF over GST control) | binding signal (ETV6): 1.23 fold enrichment (6-mer frequency, TF over GST control)
